Laboratory results: PMC9911399, “Two distinct binding modes provide the RNA-binding protein RbFox with extraordinary sequence specificity”
Substitutions are numbered along the chain they refer to; changes in the protein carry UniProt numbers. The full ranking holds about 16,000 sequences; the median of “ka relative to ugcaugu” is about 0.0091, and the highest 2% start at about 0.032. Many of the other results were omitted from the sample, so the highest values are more common in it than they were.

T1: RBFOX1 RRM (Homo sapiens, UniProt Q9NWB1 109-208)
T1 sequence: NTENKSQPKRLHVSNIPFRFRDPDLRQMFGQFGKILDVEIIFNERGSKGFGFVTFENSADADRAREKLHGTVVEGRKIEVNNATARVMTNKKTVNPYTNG

B1: GGAAUGC (DNA:RNA)
RNA: GGGAGACCGGAAUUCAGAUUGUCCGGAAUGCUUAAAUCCCGUCGUAGCCACCA
DNA 1: CAATCTGAATTCCGGTCTCCC
DNA 2: TGGTGGCTACGACGGGATT
B2: AGGCUUG (DNA:RNA)
RNA: B1 RNA with G25A, A27G, A28C, G30U, C31G
DNA 1: CAATCTGAATTCCGGTCTCCC
DNA 2: TGGTGGCTACGACGGGATT
B3: CCAAGUA (DNA:RNA)
RNA: B1 RNA with G25C, G26C, U29G, G30U, C31A
DNA 1: CAATCTGAATTCCGGTCTCCC
DNA 2: TGGTGGCTACGACGGGATT
B4: UGACUAA (DNA:RNA)
RNA: B1 RNA with G25U, A28C, G30A, C31A
DNA 1: CAATCTGAATTCCGGTCTCCC
DNA 2: TGGTGGCTACGACGGGATT
B5: AGAUAAC (DNA:RNA)
RNA: B1 RNA with G25A, A28U, U29A, G30A
DNA 1: CAATCTGAATTCCGGTCTCCC
DNA 2: TGGTGGCTACGACGGGATT
B6: CCAGGCC (DNA:RNA)
RNA: B1 RNA with G25C, G26C, A28G, U29G, G30C
DNA 1: CAATCTGAATTCCGGTCTCCC
DNA 2: TGGTGGCTACGACGGGATT
B7: CUGUCUG (DNA:RNA)
RNA: GGGAGACCGGAAUUCAGAUUGUCCCUGUCUGUUAAAUCCCGUCGUAGCCACCA
DNA 1: CAATCTGAATTCCGGTCTCCC
DNA 2: TGGTGGCTACGACGGGATT
B8: GGAUACC (DNA:RNA)
RNA: B1 RNA with A28U, U29A, G30C
DNA 1: CAATCTGAATTCCGGTCTCCC
DNA 2: TGGTGGCTACGACGGGATT
B9: GGGAUGC (DNA:RNA)
RNA: B1 RNA with A27G
DNA 1: CAATCTGAATTCCGGTCTCCC
DNA 2: TGGTGGCTACGACGGGATT
B10: GUCUUGC (DNA:RNA)
RNA: B1 RNA with G26U, A27C, A28U
DNA 1: CAATCTGAATTCCGGTCTCCC
DNA 2: TGGTGGCTACGACGGGATT
B11: CACCGGC (DNA:RNA)
RNA: B1 RNA with G25C, G26A, A27C, A28C, U29G
DNA 1: CAATCTGAATTCCGGTCTCCC
DNA 2: TGGTGGCTACGACGGGATT
B12: UAAAUGC (DNA:RNA)
RNA: B1 RNA with G25U, G26A
DNA 1: CAATCTGAATTCCGGTCTCCC
DNA 2: TGGTGGCTACGACGGGATT
B13: CGGAUGC (DNA:RNA)
RNA: B1 RNA with G25C, A27G
DNA 1: CAATCTGAATTCCGGTCTCCC
DNA 2: TGGTGGCTACGACGGGATT
B14: GGAUGCU (DNA:RNA)
RNA: B1 RNA with A28U, U29G, G30C, C31U
DNA 1: CAATCTGAATTCCGGTCTCCC
DNA 2: TGGTGGCTACGACGGGATT
B15: UGAAUUG (DNA:RNA)
RNA: B1 RNA with G25U, G30U, C31G
DNA 1: CAATCTGAATTCCGGTCTCCC
DNA 2: TGGTGGCTACGACGGGATT
B16: UGAAUGC (DNA:RNA)
RNA: B1 RNA with G25U
DNA 1: CAATCTGAATTCCGGTCTCCC
DNA 2: TGGTGGCTACGACGGGATT
B17: CCCCGGC (DNA:RNA)
RNA: B1 RNA with G25C, G26C, A27C, A28C, U29G
DNA 1: CAATCTGAATTCCGGTCTCCC
DNA 2: TGGTGGCTACGACGGGATT
B18: GUCCGGC (DNA:RNA)
RNA: B1 RNA with G26U, A27C, A28C, U29G
DNA 1: CAATCTGAATTCCGGTCTCCC
DNA 2: TGGTGGCTACGACGGGATT
B19: CGGCUUG (DNA:RNA)
RNA: B7 RNA with U26G, U28C, C29U
DNA 1: CAATCTGAATTCCGGTCTCCC
DNA 2: TGGTGGCTACGACGGGATT
B20: GGCUUGC (DNA:RNA)
RNA: B1 RNA with A27C, A28U
DNA 1: CAATCTGAATTCCGGTCTCCC
DNA 2: TGGTGGCTACGACGGGATT

The binders below were run against T1, RBFOX1 RRM (assay: EMSA; HiTS-Eq, 1 nM pool, 10 min; buffer printed only for the single-RNA assays: 10 mM Tris pH 7.5, 150 mM NaCl, 3.4 mM EDTA, 0.001% NP-40, 30 C). Settings: tags: His6 N-terminal (pET28a); label: 5' 32P.
Summary of the method: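 Purified RbFox RRM (wild type or mutant) was equilibrated for 10 min in 50 µL with 1 nM of a 5′-radiolabelled pool of RNA with 7 randomized nucleotides, its flanks annealed to DNA oligonucleotides, across increasing protein concentrations. Free RNA was separated by 8% native PAGE, excised, reverse-transcribed, PCR-barcoded and sequenced on an Illumina HiSeq 2500. Relative association constants came from read-count changes of each variant against the control reaction, normalised to the cognate motif.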
With B1 the binding signal was 0.0946 KA relative to UGCAUGU. B2 was tested, and the binding signal was 0.0346 KA relative to UGCAUGU. In the case of B3, the binding signal is reported as 0.00123 KA relative to UGCAUGU. B4 was tested, and the binding signal was 0.00904 KA relative to UGCAUGU. With B5 the binding signal was 0.00125 KA relative to UGCAUGU. B6 was tested, and the binding signal was 0.0113 KA relative to UGCAUGU. For B7, the binding signal was 0.0306 KA relative to UGCAUGU. In the case of B8, the binding signal is reported as 0.00541 KA relative to UGCAUGU. B9 was tested, and the binding signal was 0.0515 KA relative to UGCAUGU. In the case of B10, the binding signal is reported as 0.0291 KA relative to UGCAUGU. B11 was tested, and the binding signal was 0.00645 KA relative to UGCAUGU. B12 was tested, and the binding signal was 0.00992 KA relative to UGCAUGU. In the case of B13, the binding signal is reported as 0.0275 KA relative to UGCAUGU. In the case of B14, the binding signal is reported as 0.0261 KA relative to UGCAUGU. B15 was tested, and the binding signal was 0.0261 KA relative to UGCAUGU. For B16, the binding signal was 0.0399 KA relative to UGCAUGU. For B17, the binding signal was 0.00228 KA relative to UGCAUGU. In the case of B18, the binding signal is reported as 0.00575 KA relative to UGCAUGU. For B19, the binding signal was 0.0325 KA relative to UGCAUGU. With B20 the binding signal was 0.0328 KA relative to UGCAUGU.
